POLH inh = DNA polymerase eta (human) inhibition. Potency, µM (doses to about 114 µM), for the others: top-dose activity change, negative = inhibition, most hits filed as inhibitors. AID 588591. Q9Y253. 390,000 tested, 1.2% active. recombinant Pol eta, fluorescent DNA replication assay; note: potency is the fitted concentration of half-maximal effect; % is set by controls: 0 for no effect and ±100 for the full control effect
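Fluorescent replication assay: 50 nM final substrate added after a 15 min room-temperature compound preincubation with 10 nM enzyme. Signal taken at 0 min and again at 10 min.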
POLK inh = blocks human DNA polymerase kappa activity; Potency, µM (series often up to 107 µM), for the others: top-dose activity, negative = inhibition, usual class: inhibitors; purified Pol kappa, fluorescent DNA synthesis assay, 10 min; 400,000 tested, 0.53% active; note: potency is the fitted concentration of half-maximal effect; % is set by controls: 0 for no effect and ±100 for the full control effect
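50 nM final substrate added after 15 min RT preincubation of 10 nM Pol kappa with compound; fluorescence read at 0 and 10 min.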
Pol beta inh = inhibitors of human DNA polymerase beta; P06746; Potency, µM (doses to about 114 µM), for the others: at the top dose activity change, negative = inhibition, usual class: inhibitors; Pol beta primer extension/strand displacement, fluorescence kinetic; 340,000 tested, 1.3% active; note: potency is the fitted concentration of half-maximal effect; % is set by controls: 0 for no effect and ±100 for the full control effect
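Homogeneous kinetic assay of primer extension and strand displacement by 10 nM Pol beta, preincubated 15 min at room temperature with compound before 50 nM substrate (final) was added. Read at 0 and 10 min; four-parameter Hill fit.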
POLI inh = blocks human DNA polymerase iota activity; Potency, µM (titrated, usually from 115 µM), inactives show at the highest dose activity, negative = inhibition, actives largely listed as inhibitors; AID 588590; 390,000 tested, 1% active; Q9UNA4; Pol iota fluorescent replication assay, 10 min; note: potency is the fitted concentration of half-maximal effect
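Pol iota at 10 nM preincubated 15 min with compounds at room temperature; reaction started with fluorescent substrate, 50 nM final. Fluorescence read kinetically at 0 and 10 min; buffer-only wells as negative control.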
PI5P4K alpha inh = PI5P4K alpha (human) kinase inhibition; P48426; max response, %; 330,000 tested, 1.2% active; PI5P4Kalpha enzyme, ADP-Glo luminescence, 60 min; stronger effect = lower value; active = max response of -50% or lower; inconclusive = between -30% and -50%; inactive = -30% or higher; note: value at the top dose of about 77 µM; % is set by controls: 0 for no effect and ±100 for the full control effect
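Controls without substrate or without enzyme flank wells where PI5P4Kalpha converts substrate using 5 microM ATP (final). Incubation lasts 60 minutes at room temperature; ADP formed is read by ADP-Glo luminescence.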
WRN helicase inh = WRN helicase (human) inhibition | WRN helicase unwinding, fluorescent forked duplex, kinetic | AID 651768 | Potency, µM (top dose mostly 114 µM), for inactives: at the highest dose activity change, negative = inhibition, usual class: inhibitors | 360,000 tested, 0.46% active; note: potency is the fitted concentration of half-maximal effect; % is set by controls: 0 for no effect and ±100 for the full control effect; nearly all actives have a fitted effect of over 55% in size
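Enzyme (20 nM final) and test compound sit together 15 min at room temperature before substrate addition. Substrate is a single-forked duplex oligonucleotide (100 nM) labelled with fluorophore and quencher, with 2 mM ATP; helicase unwinding raises red fluorescence, read kinetically.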
Numbers without * were called inactive; [ ] = another dose, or the depositor's remark. In the library only some 2.8% were active in any assay of this set; here they are far more common. Unless noted, calls come from the whole dose curve; as a rule, active = well fitted curve in the direction sought with a large enough effect; inconclusive = small, poorly fitted or top-dose-only effect, or another doubt; inactive = no such curve, though single readings can be large; an effect the other way counts as inactive or inconclusive.

`Cc1ccc(-c2cc(C(=O)Nc3nccs3)c3ccccc3n2)o1` gave POLH inh inconclusive, POLK inh -5.8%, Pol beta inh 25.1µM*, POLI inh inconclusive, PI5P4K alpha inh inconclusive and WRN helicase inh -30.1%.
`O=C(Nc1ccc(Cl)cc1)c1ccc2snnc2c1` gave POLH inh -16.4%, POLK inh 6.6%, Pol beta inh 0.2%, POLI inh 23.2%, PI5P4K alpha inh -2.7 and WRN helicase inh 5.4%.
CCOc1cc(C(c2c(C)[nH]n(-c3ccccc3)c2=O)c2c(C)[nH]n(-c3ccccc3)c2=O)ccc1O was read as POLH inh -18.7%, POLK inh -6.7%, Pol beta inh -1.6% and POLI inh 1.58µM*.
COc1ccc(C/C(N)=N/OC(=O)CCc2ccccc2)cc1 was read as POLH inh -16.3%, POLK inh -3.4%, Pol beta inh 0.8%, POLI inh 61.2%, PI5P4K alpha inh 0.1 and WRN helicase inh -35.1%.
For Cc1ccc(/C=C2\NC(=S)NC2=O)cc1[N+](=O)[O-] the results were POLH inh -25.6%, POLK inh -9.4%, Pol beta inh -0.5%, POLI inh 40.4%, PI5P4K alpha inh 2.4 and WRN helicase inh -12.5%.
Cc1ccc(CN(C(=O)c2ccccc2F)c2ccccn2)o1 was read as POLH inh -23.3%, POLK inh inconclusive, Pol beta inh 56.2µM* and POLI inh 79.4µM*.
Screening S=c1[nH]c2ccccc2n2c(=S)[nH]nc12 returned POLH inh -2.9%, POLK inh -12.7%, Pol beta inh 4.6%, POLI inh inconclusive, PI5P4K alpha inh -29.4 and WRN helicase inh -11.5%.
For Cc1cccc(Nc2nc(N)c([N+](=O)[O-])c(NCCO)n2)c1 the results were POLH inh -3.7%, POLK inh -18.9%, Pol beta inh 16.5%, POLI inh 1.5%, PI5P4K alpha inh -27.3 and WRN helicase inh -13.7%.
CCOc1cc(CNc2ccc(N(C)C)cc2)cc(Br)c1OCC(=O)NC(C)(C)C was read as POLH inh -6.0%, POLK inh -11.8%, Pol beta inh -22.7%, POLI inh 8.91µM*, PI5P4K alpha inh -0.2 and WRN helicase inh -25.0%.
`CCc1nc(-c2cc(S(=O)(=O)N3CCN(c4ccccc4F)CC3)ccc2OC)no1` gave POLH inh -25.8%, POLK inh -7.9%, Pol beta inh -0.3% and POLI inh -1.2%.
Screening CC1OC(OCC2OC(Oc3c(-c4ccc(O)c(O)c4)oc4cc(O)cc(O)c4c3=O)C(O)C(O)C2O)C(O)C(O)C1O (stereo not drawn) returned POLK inh 6.31µM*.
`Cc1nc(-c2ccc(C(=O)O)cc2)cs1` gave POLH inh -8.8%, POLK inh -8.9%, Pol beta inh 79.4µM*, POLI inh -0.7% and WRN helicase inh 6.6%.
For Cc1ccc(S(=O)(=O)SC/C=C/CSS(=O)(=O)c2ccc(C)cc2)cc1 the results were POLH inh -1.6%, POLK inh -2.8%, POLI inh 5.6%, PI5P4K alpha inh -85.0* and WRN helicase inh inconclusive.
For Cc1cc(N(C)C)ccc1[N+](=O)[O-] the results were POLH inh -16.5%, POLK inh 0.6%, Pol beta inh 15.3%, POLI inh -13.6%, PI5P4K alpha inh 7.9 and WRN helicase inh 3.7%.
`Cc1ccc(C(=O)Nc2nnc(S(=O)(=O)N3CCCc4ccccc43)s2)cc1` gave POLH inh 89.1µM*, POLK inh -11.2%, Pol beta inh inconclusive and POLI inh 100.1%.
Screening O=S(=O)(Nc1c(Br)cc(Br)c2cccnc12)C1CC1 returned POLK inh 11.5% and POLI inh 12.6µM*.
O=C1N(Cc2ccccc2)CC2(Br)COCOC12O (stereo not drawn) was read as POLH inh 2.2%, POLK inh -8.4%, POLI inh -3.7%, PI5P4K alpha inh -62.2* and WRN helicase inh 17.8µM*.
For Cc1cc(C)c(C)c(S(=O)(=O)Nc2ccccc2N2CCOCC2)c1C the results were POLH inh -14.6%, POLK inh -13.3%, POLI inh -4.8%, PI5P4K alpha inh 1.3 and WRN helicase inh -1.0%.
Screening O=C(Cc1cccs1)Nc1nnc(SCc2ccc(Br)cc2)s1 returned POLH inh inconclusive, POLK inh inconclusive, Pol beta inh 31.6µM*, POLI inh inconclusive, PI5P4K alpha inh inconclusive and WRN helicase inh -3.5%[11.6 µM].
CCc1c(C)[nH]c2ccc(OC)cc2c1=S was read as POLH inh -21.1%, POLK inh 1.2%, Pol beta inh -27.9%, POLI inh 79.8%, PI5P4K alpha inh -8.7 and WRN helicase inh -1.3%[57.1 µM].
O=C(N/N=C/c1cccnc1)c1cc2ccccc2o1 was read as POLH inh 13.6%, POLK inh 3.8%, Pol beta inh 20.7%, POLI inh inconclusive, PI5P4K alpha inh 0.6 and WRN helicase inh 5.0%.
Screening CC1=C(C(=O)Nc2ccccc2)C(c2ccccn2)n2ncnc2N1 (stereo not drawn) returned POLH inh -17.4%, POLK inh -6.8%, Pol beta inh 40.5%, POLI inh 40.4%, PI5P4K alpha inh -4.4 and WRN helicase inh -3.3%.
`CCOC(=O)c1sc(N2C(=O)C(O)=C(C(=O)c3ccco3)C2c2ccco2)nc1C` (stereo not drawn) gave POLH inh inconclusive, POLK inh inconclusive, Pol beta inh inconclusive, POLI inh 56.2µM*, PI5P4K alpha inh -9.4 and WRN helicase inh 3.7%[11.6 µM].
Screening CCCCCCNC(=O)CCCCCNS(=O)(=O)c1ccc(OC)cc1 returned POLH inh -12.2%, POLK inh -2.4%, Pol beta inh 0.2%, POLI inh 4.9%, PI5P4K alpha inh 2.9 and WRN helicase inh -20.2%.
For O=C([C@H]1O[C@@H](n2ccc(=O)[nH]c2=O)[C@H](O)[C@@H]1O)N1CCN(Cc2ccccn2)CC1 the results were PI5P4K alpha inh -0.2 and WRN helicase inh -2.6%.
`COC(=O)C1=C(C)N(c2ccc(C)c(C)c2)/C(=C/c2ccco2)C1=O` gave POLH inh -3.2%, POLK inh -20.8%, Pol beta inh 22.4µM*, POLI inh inconclusive, PI5P4K alpha inh inconclusive and WRN helicase inh inconclusive.
`Cc1cccc(NC(=O)Cc2cccs2)n1` gave POLH inh 11.3%, POLK inh -33.5%, Pol beta inh 39.8µM*, POLI inh 5.0%, PI5P4K alpha inh -3.5 and WRN helicase inh -15.1%.
Screening COC(=O)[C@@H]1C[C@]2(Br)c3ccccc3N(S(=O)(=O)c3ccccc3)[C@@H]2N1C(=O)OC returned POLH inh -12.4%, POLK inh 3.2%, POLI inh -15.7%, PI5P4K alpha inh -0.7 and WRN helicase inh 0.2%.
Screening CCOC(=O)C1CCCN(C(=O)c2cc(F)cc(F)c2)CC1 (stereo not drawn) returned PI5P4K alpha inh 0.8 and WRN helicase inh -1.0%.

Source: PubChem
